Targets with a hit are over-represented here; the source holds about 7,900 in all. About 0.6% of all pairs of compound and target were hits.

Sequence of UniProt Q15642 (Q15642 whole entry, looked up): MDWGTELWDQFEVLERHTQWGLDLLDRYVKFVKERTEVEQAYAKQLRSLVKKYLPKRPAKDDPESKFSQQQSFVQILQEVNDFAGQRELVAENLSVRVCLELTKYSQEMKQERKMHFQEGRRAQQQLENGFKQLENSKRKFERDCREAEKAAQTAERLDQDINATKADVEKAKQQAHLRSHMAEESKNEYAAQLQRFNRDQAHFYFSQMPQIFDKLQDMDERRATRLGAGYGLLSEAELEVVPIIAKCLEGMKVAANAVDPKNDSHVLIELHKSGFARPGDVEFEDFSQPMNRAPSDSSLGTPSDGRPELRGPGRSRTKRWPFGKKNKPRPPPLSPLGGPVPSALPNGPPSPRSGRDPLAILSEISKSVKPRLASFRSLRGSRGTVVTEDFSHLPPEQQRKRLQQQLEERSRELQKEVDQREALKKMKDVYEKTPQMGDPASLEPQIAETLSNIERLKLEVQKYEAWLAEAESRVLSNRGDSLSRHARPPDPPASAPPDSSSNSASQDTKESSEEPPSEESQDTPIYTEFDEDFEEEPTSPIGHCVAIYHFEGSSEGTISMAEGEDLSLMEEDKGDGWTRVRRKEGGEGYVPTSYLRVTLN
Sequence of WASHC2C, A0A096LPC5 (A0A096LPC5 whole entry, looked up): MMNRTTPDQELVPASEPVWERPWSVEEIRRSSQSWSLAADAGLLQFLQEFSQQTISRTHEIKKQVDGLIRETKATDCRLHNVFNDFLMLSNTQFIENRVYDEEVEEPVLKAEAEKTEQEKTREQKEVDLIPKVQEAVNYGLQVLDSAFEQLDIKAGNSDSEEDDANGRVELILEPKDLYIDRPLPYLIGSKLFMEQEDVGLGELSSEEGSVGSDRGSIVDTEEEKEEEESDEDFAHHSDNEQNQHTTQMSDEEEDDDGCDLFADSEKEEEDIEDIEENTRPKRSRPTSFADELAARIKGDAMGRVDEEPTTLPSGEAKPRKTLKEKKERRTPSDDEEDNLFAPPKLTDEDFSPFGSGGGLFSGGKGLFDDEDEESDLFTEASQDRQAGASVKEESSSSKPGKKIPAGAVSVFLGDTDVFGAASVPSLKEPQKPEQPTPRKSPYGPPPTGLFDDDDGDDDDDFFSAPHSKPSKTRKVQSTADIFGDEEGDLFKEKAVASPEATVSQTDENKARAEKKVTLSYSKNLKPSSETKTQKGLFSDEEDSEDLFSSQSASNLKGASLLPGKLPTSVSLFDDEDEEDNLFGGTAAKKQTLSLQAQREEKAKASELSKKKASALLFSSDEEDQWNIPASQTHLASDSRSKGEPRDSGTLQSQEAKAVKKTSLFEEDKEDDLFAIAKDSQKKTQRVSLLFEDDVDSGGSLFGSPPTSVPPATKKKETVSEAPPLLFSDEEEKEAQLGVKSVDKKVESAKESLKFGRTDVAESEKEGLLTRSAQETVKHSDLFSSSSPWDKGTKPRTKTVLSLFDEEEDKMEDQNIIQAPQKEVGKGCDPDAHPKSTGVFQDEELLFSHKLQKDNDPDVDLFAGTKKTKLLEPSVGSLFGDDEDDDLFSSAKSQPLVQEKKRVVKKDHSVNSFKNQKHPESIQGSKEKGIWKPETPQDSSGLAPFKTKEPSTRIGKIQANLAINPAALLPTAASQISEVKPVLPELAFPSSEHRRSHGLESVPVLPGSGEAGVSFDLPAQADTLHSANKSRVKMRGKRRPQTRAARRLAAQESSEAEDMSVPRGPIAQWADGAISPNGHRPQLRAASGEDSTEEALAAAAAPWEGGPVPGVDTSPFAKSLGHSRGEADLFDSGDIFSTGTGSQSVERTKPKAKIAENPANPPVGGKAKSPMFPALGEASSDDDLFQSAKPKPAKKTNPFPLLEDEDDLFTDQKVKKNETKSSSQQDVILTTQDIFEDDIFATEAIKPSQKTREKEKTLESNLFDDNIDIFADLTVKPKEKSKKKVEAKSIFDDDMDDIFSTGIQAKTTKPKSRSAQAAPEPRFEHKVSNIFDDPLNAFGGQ
Sequence of UniProt Q9NZ09 (Q9NZ09 whole entry, looked up): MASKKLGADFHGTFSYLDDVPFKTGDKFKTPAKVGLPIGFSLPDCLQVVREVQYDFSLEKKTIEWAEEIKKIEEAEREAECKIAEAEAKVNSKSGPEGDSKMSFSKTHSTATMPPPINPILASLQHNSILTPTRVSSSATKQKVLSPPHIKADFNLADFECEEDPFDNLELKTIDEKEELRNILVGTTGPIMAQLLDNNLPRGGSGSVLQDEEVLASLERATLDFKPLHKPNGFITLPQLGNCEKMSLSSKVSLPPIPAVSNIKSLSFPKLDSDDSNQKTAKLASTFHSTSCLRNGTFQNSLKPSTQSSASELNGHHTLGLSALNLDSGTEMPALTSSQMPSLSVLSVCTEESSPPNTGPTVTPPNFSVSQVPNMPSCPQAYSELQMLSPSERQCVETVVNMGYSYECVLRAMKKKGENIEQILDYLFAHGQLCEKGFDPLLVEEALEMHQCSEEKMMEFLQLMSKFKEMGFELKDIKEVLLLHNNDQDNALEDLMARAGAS
Sequence of UniProt Q8N1B4 (Q8N1B4 whole entry, looked up): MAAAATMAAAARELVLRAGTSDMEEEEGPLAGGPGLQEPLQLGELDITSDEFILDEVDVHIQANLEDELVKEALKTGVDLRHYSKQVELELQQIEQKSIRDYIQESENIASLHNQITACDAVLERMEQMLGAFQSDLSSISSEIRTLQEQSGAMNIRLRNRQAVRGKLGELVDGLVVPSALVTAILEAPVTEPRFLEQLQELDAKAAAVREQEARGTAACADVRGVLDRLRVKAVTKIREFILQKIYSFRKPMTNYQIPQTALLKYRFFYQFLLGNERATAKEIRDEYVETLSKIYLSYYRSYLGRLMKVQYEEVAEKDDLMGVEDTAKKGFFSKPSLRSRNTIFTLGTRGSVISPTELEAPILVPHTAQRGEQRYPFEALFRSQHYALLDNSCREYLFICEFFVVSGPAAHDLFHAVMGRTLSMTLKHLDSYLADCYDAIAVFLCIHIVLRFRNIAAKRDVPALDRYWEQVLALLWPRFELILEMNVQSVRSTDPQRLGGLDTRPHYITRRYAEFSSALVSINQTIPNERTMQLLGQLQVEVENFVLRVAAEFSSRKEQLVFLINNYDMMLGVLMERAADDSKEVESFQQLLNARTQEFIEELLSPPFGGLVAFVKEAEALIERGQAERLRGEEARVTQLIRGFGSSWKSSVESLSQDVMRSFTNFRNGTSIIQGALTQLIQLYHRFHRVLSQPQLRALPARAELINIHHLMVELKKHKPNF
Sequence of UniProt Q8IY95 (Q8IY95 whole entry, looked up): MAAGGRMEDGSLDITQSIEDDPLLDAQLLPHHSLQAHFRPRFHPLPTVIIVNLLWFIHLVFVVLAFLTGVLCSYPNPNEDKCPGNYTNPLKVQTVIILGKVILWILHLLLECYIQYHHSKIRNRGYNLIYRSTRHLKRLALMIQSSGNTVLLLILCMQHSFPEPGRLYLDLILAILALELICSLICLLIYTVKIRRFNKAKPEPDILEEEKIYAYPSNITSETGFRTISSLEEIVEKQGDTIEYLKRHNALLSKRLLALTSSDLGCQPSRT
Sequence of UniProt Q9Y5L0 (Q9Y5L0 whole entry, looked up): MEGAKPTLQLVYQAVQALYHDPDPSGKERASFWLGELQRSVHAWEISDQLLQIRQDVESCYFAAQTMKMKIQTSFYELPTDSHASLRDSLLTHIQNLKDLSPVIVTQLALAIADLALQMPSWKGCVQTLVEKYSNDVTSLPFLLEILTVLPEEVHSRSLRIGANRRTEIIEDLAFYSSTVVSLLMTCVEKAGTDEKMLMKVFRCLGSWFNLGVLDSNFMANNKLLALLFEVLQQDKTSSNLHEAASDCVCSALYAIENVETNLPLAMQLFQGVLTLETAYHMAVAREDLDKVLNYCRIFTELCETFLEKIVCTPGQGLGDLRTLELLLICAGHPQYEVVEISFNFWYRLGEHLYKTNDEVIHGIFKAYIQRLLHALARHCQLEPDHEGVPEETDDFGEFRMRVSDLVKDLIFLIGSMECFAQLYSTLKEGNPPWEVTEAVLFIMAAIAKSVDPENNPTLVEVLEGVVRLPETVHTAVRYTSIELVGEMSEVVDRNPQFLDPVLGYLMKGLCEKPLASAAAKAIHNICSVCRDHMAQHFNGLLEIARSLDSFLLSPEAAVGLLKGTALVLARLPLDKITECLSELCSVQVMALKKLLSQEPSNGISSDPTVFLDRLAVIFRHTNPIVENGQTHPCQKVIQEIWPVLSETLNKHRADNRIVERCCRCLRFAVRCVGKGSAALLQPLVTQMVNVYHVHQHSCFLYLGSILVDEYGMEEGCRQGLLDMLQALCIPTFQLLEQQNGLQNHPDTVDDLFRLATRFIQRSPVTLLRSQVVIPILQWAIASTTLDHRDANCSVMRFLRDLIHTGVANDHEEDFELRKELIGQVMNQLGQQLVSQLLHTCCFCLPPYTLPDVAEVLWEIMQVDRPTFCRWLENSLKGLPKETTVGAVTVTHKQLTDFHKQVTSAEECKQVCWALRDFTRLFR
Sequence of UniProt O14773 (O14773 whole entry, looked up): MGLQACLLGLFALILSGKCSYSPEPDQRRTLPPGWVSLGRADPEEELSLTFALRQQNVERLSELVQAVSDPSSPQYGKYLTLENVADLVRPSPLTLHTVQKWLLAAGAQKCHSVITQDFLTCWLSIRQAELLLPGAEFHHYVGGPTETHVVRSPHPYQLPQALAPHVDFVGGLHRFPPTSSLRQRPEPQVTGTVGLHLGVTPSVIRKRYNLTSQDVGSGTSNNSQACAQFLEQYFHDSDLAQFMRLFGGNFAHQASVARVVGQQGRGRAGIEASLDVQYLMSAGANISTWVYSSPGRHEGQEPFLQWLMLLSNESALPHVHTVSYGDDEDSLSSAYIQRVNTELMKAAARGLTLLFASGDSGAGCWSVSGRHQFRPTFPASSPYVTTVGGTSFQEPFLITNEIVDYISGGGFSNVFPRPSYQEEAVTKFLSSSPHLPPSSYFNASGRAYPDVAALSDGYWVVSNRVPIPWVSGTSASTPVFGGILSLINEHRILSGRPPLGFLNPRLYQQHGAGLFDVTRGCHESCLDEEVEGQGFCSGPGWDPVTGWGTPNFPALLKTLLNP

Compound in the test: Cc1ccc(C(=O)N(CCCN)[C@@H](c2nc3cc(Cl)ccc3c(=O)n2Cc2ccccc2)C(C)C)cc1 [ispinesib]
Kind of test: log2 fold change, soluble protein after heating vs DMSO (PISA); higher = thermal stabilisation; K562 cells, 10 uM, 30 min; active = over 0.2 and 3.5 SD of the protein, either way, in both replicates (recomputed). In outline:
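Thermal stability values are relative to control samples and come from duplicates. They are expressed as log2 fold changes. For measurement, K562 cells (2×10^6 cells/mL) received 10 μM compound for 30 min, and aliquots were heated for 3 min over 48°C-58°C, pooled, and extracted at 4°C in PBS with 0.5% NP-40. Soluble protein, the supernatant after 21,000xg for 90 min, was quantified by TMTpro 16plex LC-MS/MS with equalised channel sums.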
Regarding TMEM214 (UniProt Q6NUQ4), the log2 fold change was 0.072 (inactive).

As to WDR62 isoform 4 (UniProt O43379), the log2 fold change is -0.02 (inactive).

Regarding VPS11 (UniProt Q9H270), the log2 fold change is -0.226 (inactive).

As to WASHC2C, A0A096LPC5, the log2 fold change is -0.135 (inactive).

In the case of WNK1 isoform 7 (UniProt Q9H4A3), the log2 fold change was -0.044 (inactive).

Take VPS52 (UniProt Q8N1B4): the log2 fold change is -0.068 (inactive).

TPM2 (UniProt P07951): the log2 fold change was 0.122 (inactive).

With WASHC2A (UniProt Q641Q2), the log2 fold change was -0.229 (inactive).

For TRAPPC11 (UniProt Q7Z392), the log2 fold change was -0.079 (inactive).

With WDHD1 (UniProt O75717), the log2 fold change was 0.042 (inactive).

With TXNIP (UniProt Q9H3M7), the log2 fold change was -0.087 (inactive).

As to VPS41 (UniProt P49754), the log2 fold change is -0.138 (inactive).

In the case of TRIP10 (UniProt Q15642), the log2 fold change is -0.021 (inactive).

Consider TRIP10 isoform 2 (UniProt Q15642), for which the log2 fold change is 0.309 (inactive).

For USP48 isoform 8 (UniProt Q86UV5), the log2 fold change was -0.07 (inactive).

VPS8 (UniProt Q8N3P4): the log2 fold change was -0.154 (inactive).

Turning to TOM1L1 (UniProt O75674), the log2 fold change is -0.016 (inactive).

For TMTC3 (UniProt Q6ZXV5), the log2 fold change is -0.188 (inactive).

On to TPP1 (UniProt O14773), for which the log2 fold change is -0.189 (inactive).

VPS28 (UniProt Q9UK41): the log2 fold change is -0.041 (inactive).

Take TMEM9 (UniProt Q9P0T7): the log2 fold change was -0.093 (inactive).

On to TNPO3 (UniProt Q9Y5L0), for which the log2 fold change is 0.008 (inactive).

As for WAPL isoform 3 (UniProt Q7Z5K2), the log2 fold change was -0.026 (inactive).

With TMEM192 (UniProt Q8IY95), the log2 fold change was -0.318 (active).

Turning to UHRF1BP1L (UniProt A0JNW5), the log2 fold change was 0.2 (inactive).

TTI1 (UniProt O43156): the log2 fold change is -0.204 (inactive).

As for USP34 (UniProt Q70CQ2), the log2 fold change was -0.007 (inactive).

Regarding UBE2E3 (UniProt Q969T4), the log2 fold change was -0.005 (inactive).

On to VDAC1 (UniProt P21796), for which the log2 fold change was 0.034 (inactive).

With TRMT10A (UniProt Q8TBZ6), the log2 fold change is 0.028 (inactive).

For USP25 isoform 3 (UniProt Q9UHP3), the log2 fold change was -0.025 (inactive).

On to UBAP1 isoform 4 (UniProt Q9NZ09), for which the log2 fold change is -0.046 (inactive).

As for TMEM63B (UniProt Q5T3F8), the log2 fold change is -0.312 (active).

Consider USP24 (UniProt Q9UPU5), for which the log2 fold change was 0.115 (inactive).

Regarding WDR41 (UniProt Q9HAD4), the log2 fold change was -0.172 (inactive).

TRAM1 (UniProt Q15629): the log2 fold change was -0.964 (active).
